Experimental data as given in the supplement of paper PMC11732987, “Enantioselective OTUD7B fragment discovery through chemoproteomics screening and high-throughput optimisation” (Communications Chemistry, 2025).

How the values were obtained:
Experiment in all cases: log2 ratio of Biotin-Ahx-Ub-VS probe labelling (fragment/DMSO); higher = less target engagement (more negative = stronger competition), active = hit call of the paper (q ≤ 0.05, log2 ratio ≤ -1)
Details in all cases: compound concentration: 200 uM; treatment time: 3 h
USP34 = USP34 (UniProt Q70CQ2)
Procedure, shortened: (§1)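 Labelling with Biotin-Ahx-Ub-VS (0.5 µM final, 1 h) followed a 3 h triplicate treatment of HEK293T lysate (495 µg per sample, Tris/CHAPS/IGEPAL buffer with protease inhibitors) with fragment at 200 µM or vehicle. Labelled DUBs were NeutrAvidin-enriched, digested with LysC and trypsin, and run by diaPASEF LC-MS/MS. The values, average log2 fragment/vehicle ratios by unpaired t-test, come from global-median-normalised Spectronaut label-free quantities. Proteins with ≥2 unique peptides were used.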

USP36 = molecular target: T1, USP36 (UniProt Q9P275)
T1 sequence (whole entry): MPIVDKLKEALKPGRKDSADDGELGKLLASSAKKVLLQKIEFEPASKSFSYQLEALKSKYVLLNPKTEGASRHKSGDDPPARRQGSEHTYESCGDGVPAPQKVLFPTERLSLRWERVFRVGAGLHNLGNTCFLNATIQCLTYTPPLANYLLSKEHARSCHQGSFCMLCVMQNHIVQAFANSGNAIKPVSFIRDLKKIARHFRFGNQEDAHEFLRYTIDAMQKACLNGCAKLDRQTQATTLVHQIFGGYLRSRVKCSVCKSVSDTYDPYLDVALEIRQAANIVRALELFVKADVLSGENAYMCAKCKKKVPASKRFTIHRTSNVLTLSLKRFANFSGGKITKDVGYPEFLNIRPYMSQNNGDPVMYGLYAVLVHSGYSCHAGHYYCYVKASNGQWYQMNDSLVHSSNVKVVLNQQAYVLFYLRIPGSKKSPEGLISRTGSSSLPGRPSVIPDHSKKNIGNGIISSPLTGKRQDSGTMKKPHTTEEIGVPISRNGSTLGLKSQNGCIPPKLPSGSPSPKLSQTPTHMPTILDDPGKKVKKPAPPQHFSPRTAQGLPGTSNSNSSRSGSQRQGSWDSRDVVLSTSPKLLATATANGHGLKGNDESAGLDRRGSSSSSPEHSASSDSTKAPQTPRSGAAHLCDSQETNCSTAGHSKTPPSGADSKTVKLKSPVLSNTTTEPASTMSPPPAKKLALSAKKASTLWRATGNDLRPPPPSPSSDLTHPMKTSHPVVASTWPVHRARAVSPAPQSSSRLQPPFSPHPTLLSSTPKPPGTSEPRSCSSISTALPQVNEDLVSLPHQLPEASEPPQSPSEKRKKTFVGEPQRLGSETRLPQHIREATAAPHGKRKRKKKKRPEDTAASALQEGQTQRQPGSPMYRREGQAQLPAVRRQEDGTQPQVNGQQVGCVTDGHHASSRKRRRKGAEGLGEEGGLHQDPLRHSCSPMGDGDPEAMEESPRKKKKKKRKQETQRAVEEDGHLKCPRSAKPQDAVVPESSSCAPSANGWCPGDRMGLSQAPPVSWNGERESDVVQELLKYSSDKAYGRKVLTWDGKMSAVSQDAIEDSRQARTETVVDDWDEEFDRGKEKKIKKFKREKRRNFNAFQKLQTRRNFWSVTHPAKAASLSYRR
Procedure, shortened: as §1

USP38 = molecular target: T2, USP38 (UniProt Q8NB14)
T2 sequence (whole entry): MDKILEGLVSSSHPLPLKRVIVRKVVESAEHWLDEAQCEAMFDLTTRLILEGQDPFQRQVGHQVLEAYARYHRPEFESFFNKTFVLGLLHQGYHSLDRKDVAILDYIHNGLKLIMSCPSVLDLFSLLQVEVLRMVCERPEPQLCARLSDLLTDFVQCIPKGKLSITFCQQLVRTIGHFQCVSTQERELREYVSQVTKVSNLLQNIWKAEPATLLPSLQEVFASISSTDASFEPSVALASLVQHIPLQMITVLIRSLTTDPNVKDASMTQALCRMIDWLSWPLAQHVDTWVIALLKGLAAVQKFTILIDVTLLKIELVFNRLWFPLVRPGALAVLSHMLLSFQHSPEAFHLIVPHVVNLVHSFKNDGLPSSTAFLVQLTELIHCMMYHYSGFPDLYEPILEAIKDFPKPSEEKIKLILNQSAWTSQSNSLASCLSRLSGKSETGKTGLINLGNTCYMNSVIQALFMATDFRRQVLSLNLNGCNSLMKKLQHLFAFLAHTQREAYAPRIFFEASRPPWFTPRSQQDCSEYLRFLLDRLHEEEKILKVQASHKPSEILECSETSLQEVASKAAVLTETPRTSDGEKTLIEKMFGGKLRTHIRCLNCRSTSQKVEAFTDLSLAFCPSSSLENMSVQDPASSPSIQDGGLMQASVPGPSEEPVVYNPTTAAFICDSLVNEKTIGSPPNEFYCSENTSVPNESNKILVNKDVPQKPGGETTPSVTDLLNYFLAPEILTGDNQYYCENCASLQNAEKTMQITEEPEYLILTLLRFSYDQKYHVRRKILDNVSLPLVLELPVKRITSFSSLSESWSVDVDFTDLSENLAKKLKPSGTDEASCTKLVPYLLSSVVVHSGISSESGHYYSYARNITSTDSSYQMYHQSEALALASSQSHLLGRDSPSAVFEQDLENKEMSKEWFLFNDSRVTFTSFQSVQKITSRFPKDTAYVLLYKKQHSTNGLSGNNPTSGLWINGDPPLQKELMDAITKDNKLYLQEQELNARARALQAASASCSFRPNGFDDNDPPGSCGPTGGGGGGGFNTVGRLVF
Procedure, shortened: as §1

USP39 = molecular target: T3, USP39 (UniProt Q53GS9)
T3 sequence (whole entry): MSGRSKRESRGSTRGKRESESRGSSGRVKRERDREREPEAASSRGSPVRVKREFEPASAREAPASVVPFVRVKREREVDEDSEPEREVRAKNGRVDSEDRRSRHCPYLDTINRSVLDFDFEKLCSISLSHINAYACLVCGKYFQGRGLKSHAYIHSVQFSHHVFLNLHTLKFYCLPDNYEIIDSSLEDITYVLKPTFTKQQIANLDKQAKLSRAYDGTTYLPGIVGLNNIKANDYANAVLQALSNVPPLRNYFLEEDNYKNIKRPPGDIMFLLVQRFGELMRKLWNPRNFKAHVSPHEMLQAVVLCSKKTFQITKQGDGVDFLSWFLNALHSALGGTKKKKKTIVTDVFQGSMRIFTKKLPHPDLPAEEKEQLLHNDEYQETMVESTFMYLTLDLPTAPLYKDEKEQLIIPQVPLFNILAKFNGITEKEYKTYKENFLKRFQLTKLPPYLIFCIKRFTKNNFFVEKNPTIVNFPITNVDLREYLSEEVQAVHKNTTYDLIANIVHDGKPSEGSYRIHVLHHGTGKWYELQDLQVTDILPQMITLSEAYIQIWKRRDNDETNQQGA
Procedure, shortened: as §1

USP4 = molecular target: T4, USP4 (UniProt Q13107)
T4 sequence (whole entry): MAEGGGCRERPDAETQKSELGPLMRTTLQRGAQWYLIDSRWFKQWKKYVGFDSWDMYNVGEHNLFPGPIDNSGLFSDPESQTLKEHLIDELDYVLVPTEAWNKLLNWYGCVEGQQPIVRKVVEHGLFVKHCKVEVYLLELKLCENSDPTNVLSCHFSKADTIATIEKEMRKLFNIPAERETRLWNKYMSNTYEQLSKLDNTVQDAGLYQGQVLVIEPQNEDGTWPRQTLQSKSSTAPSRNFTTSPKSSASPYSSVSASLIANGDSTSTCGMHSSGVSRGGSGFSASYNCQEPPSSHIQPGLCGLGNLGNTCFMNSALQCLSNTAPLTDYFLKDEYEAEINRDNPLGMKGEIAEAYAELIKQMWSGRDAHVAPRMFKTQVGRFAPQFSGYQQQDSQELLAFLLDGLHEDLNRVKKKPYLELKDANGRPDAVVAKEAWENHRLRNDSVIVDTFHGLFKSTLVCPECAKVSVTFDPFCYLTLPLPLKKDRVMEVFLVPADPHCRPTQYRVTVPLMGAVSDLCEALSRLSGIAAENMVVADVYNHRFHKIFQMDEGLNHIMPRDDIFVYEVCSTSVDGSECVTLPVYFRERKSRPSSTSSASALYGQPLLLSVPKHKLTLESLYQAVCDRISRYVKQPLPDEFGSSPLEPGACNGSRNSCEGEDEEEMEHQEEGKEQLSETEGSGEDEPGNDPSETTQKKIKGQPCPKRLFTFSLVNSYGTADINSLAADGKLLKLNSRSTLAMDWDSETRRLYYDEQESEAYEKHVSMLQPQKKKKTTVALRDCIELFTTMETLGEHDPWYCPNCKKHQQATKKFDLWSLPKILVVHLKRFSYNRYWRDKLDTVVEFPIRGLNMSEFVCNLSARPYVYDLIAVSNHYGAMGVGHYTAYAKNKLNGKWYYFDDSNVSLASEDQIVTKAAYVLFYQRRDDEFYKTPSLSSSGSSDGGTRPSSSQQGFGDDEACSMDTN
Procedure, shortened: as §1

Measured: log2 ratio of Biotin-Ahx-Ub-VS probe labelling

Sequence of USP34 (Q70CQ2 whole entry, the tested form may be a part): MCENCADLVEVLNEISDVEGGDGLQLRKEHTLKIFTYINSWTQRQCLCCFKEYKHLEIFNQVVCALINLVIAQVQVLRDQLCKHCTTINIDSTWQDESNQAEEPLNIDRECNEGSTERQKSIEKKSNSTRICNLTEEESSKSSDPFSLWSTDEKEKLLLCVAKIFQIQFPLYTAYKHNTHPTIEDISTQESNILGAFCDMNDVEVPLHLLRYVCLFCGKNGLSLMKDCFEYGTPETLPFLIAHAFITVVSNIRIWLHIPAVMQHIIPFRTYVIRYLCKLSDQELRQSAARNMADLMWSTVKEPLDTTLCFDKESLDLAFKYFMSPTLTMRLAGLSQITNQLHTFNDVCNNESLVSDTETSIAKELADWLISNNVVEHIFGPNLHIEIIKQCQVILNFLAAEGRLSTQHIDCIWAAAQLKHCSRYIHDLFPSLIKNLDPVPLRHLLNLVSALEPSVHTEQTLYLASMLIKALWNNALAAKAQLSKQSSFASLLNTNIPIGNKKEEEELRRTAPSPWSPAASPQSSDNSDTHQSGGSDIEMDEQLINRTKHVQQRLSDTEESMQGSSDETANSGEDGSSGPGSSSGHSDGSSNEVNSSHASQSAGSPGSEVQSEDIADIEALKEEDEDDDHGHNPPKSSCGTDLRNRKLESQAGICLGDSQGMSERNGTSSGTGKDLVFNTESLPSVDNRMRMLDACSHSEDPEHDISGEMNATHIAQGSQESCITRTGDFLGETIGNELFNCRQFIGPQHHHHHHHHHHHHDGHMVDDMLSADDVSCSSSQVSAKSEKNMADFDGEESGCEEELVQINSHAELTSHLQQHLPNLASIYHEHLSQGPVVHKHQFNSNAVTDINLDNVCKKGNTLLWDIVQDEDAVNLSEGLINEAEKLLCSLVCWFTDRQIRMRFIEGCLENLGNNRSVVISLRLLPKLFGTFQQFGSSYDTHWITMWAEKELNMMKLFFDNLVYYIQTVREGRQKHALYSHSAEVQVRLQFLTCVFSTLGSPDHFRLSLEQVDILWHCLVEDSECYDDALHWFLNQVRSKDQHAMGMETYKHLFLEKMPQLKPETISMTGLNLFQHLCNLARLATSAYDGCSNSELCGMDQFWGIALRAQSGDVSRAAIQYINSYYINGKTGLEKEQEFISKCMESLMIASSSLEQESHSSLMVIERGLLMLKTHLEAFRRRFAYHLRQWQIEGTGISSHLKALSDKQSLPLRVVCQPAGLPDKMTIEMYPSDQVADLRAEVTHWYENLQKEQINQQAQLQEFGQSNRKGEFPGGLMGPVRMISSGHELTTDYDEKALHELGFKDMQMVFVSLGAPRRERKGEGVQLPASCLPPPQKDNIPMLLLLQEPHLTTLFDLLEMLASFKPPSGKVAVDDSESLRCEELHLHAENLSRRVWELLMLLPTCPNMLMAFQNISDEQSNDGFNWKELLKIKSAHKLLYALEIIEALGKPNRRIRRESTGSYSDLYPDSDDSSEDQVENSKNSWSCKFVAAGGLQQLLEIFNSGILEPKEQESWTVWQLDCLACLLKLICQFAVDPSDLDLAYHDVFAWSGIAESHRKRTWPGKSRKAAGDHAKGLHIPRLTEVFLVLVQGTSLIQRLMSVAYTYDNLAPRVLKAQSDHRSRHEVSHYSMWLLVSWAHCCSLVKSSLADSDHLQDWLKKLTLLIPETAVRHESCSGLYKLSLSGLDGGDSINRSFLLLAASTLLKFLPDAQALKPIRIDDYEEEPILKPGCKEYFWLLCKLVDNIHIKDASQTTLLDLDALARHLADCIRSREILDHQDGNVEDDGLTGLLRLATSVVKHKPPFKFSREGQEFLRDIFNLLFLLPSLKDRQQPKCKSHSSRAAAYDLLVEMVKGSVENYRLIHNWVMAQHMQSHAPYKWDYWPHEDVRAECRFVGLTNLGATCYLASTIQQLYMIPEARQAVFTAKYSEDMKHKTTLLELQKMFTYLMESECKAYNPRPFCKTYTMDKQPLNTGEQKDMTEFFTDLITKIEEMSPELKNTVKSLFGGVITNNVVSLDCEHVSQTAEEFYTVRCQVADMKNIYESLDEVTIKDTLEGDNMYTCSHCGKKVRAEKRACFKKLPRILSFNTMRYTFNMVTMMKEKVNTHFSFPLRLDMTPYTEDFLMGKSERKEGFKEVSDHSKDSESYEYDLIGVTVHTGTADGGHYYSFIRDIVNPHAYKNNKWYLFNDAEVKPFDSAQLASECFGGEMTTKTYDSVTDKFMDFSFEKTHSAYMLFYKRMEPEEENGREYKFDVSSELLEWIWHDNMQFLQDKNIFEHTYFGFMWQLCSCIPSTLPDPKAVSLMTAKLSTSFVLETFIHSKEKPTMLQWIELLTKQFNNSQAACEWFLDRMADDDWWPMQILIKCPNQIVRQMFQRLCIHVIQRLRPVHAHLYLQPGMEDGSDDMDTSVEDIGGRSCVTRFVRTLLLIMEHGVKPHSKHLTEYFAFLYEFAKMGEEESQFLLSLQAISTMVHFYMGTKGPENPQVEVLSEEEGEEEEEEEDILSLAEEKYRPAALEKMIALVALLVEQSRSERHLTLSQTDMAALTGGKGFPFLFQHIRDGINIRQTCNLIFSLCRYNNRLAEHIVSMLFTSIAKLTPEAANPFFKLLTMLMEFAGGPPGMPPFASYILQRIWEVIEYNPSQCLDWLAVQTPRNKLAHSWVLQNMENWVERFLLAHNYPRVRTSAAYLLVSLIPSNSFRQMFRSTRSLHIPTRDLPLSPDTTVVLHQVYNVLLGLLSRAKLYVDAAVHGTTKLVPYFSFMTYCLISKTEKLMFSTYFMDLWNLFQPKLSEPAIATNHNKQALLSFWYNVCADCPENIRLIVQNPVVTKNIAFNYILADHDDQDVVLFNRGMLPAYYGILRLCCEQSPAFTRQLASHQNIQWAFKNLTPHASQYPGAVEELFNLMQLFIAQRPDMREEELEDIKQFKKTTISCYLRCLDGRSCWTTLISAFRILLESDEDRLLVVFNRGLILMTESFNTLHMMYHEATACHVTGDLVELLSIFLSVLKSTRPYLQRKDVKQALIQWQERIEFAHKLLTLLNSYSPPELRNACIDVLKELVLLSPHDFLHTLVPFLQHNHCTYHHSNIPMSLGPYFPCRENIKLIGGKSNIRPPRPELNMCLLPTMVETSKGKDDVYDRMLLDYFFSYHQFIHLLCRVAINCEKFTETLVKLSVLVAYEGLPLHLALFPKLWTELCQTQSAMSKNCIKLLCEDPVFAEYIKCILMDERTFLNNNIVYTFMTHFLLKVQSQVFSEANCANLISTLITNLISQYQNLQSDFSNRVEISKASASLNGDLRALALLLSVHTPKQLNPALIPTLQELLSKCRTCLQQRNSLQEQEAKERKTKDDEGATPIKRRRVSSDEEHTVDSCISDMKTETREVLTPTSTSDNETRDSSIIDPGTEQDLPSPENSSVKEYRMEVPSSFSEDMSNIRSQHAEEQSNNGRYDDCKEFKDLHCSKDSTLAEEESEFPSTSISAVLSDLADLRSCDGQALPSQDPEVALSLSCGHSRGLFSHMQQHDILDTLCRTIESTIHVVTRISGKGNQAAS

O=C(CCl)Nc1ccc(N2CCCC2=O)cc1
inactive: USP34 0.0377 | USP36 0.2 | USP38 0.147 | USP39 -0.106 | USP4 0.0532
